Bioassay records (PubChem)
HepG2 tox: qHTS for Inhibitors of TGF-b: Cytotox Counterscreen; HepG2 CAGA-GFP viability, ATP luminescence, 18 h; Potency, µM (doses to about 46.1 µM), for the others: at the top dose activity change, negative = cytotoxicity, hits mostly cytotoxic; 0.76% of 410,000 active; AID 588856, 2011; further: potency means the concentration at half of the fitted maximal effect
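HepG2 CAGA-GFP cells (1000/well, DMEM with 1% FBS) received compound, then TGF-beta at 500 pg/mL final, and were incubated 18 hours at 37 degrees C. Viability was read by CellTiter-Glo luminescence. Media-only wells were set as complete cell-killing and DMSO as no toxicity.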
TGFb SMAD3 inh: qHTS for Inhibitors of TGF-b; HepG2 CAGA-GFP TGF-b/SMAD3 reporter, GFP fluorescence, 18 h; TGF-beta stimulated, 500 pg/mL final; Potency, µM (doses to about 46.1 µM), for inactives: top-dose activity, negative = inhibition, most hits filed as inhibitors; AID 588855, 2011; 1.2% of 410,000 active; further: potency means the concentration at half of the fitted maximal effect; on the % scale 0 is the no-effect control and ±100 the full control effect; nearly all actives have a fitted effect of over 65% in size
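First, reporter cells (HEPG2 CAGA-GFP) rested 2 h at 37 degrees C. Next, compounds were pinned in and TGF-beta added to 500 pg/mL final. After 18 h, GFP was imaged per cell and summed per well.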
ATXN viability: Viability Counterscreen for Primary qHTS for Inhibitors of ATXN expression; S2 cells (HEK-293 line with an ATXN2-luciferase reporter) viability, CellTiter-Fluor protease fluorescence, 24 h; 0.49% of 400,000 active; Potency, µM (doses to about 56.7 µM), usual class: cytotoxic; further: potency means the concentration at half of the fitted maximal effect; nearly all actives have a fitted effect of over 40% in size
IL1B secr inh: qHTS for Inhibitors of Inflammasome Signaling: IL-1-beta AlphaLISA Primary Screen; THP-1 LPS/ATP IL-1B secretion, AlphaLISA, 16 h; active compounds read low; activity change, % at 57.5 µM; 4.7% of 360,000 active; AID 743279, 2014; in the data active means activity change below about -50%; inconclusive means mostly about -30% to -49%; further: on the % scale 0 is the no-effect control and ±100 the full control effect
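Secreted IL-1B measured by AlphaLISA bead assay after 16 h compound exposure of THP-1 cells; compounds (final up to 57.5 uM) added 1 h before LPS (250 ng/mL) and ATP (1.25 mM) stimulation; lower signal means less secretion.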
ATXN2 expr inh: Primary qHTS for Inhibitors of ATXN expression; HEK-293 ATXN2-luciferase reporter, luminescence, 24 h; Potency, µM (highest dose often 57 µM), inactives show top-dose activity change, negative = inhibition, usual class: inhibitors; 0.72% of 360,000 active; AID 1745845, 2022; further: potency means the concentration at half of the fitted maximal effect; on the % scale 0 is the no-effect control and ±100 the full control effect; nearly all actives have a fitted effect of over 55% in size
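qHTS (up to 57 uM final) was run with 24 h compound exposure of reporter cells at 37 °C. Each well was multiplexed: SteadyGlo luminescence measured ATXN2-luciferase expression after a fluorogenic Gly-Phe-AFC viability readout (25 uM final).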
Active calls of the source: *; i = inactive; ? = inconclusive; · = not tested or not shown. Compounds with a hit are over-represented: about 5.7% of the library has one in this group of screens. Unless noted, the call rests on the fitted dose curve; in most records, active means well fitted curve in the direction sought with a large enough effect; inconclusive means small, poorly fitted or top-dose-only effect, or another doubt; inactive means no such curve, though single readings can be large; an effect the other way counts as inactive or inconclusive.

SMILES	HepG2 tox	TGFb SMAD3 inh	ATXN viability	IL1B secr inh	ATXN2 expr inh
COc1ccc(NC(=O)c2ccc3c(=O)n4nc(Nc5cccc(Cl)c5C)sc4nc3c2)cc1	-19%	-15%	·	·	·
COC(=O)c1cc(NC(=O)c2nn(C)c3c2CSc2ccccc2-3)cc(C(=O)OC)c1	7%	-3%	·	·	·
Cc1ccc(CCNC(=O)c2c(C)oc3ncnc(N4CCOCC4)c23)cc1	1%	1%	·	·	·
O=C(N/N=C/C(Br)=C/c1ccccc1)NC1CCCCC1	-60%	?	i	-94*	40%
Oc1c(C(c2ccccc2)N2CCOCC2)ccc2ccccc12 (centres undefined)	-16%	-15%	?	-99*	-29%
Cc1ccc(Nc2n[nH]c(C)c2[N+](=O)[O-])cc1	0%	-4%	i	-54*	69%
COc1cc(C)c(Sc2cnc(NC(=O)c3ccc(CNC(C)C(C)(C)C)cc3)s2)cc1C(=O)N1CCN(C(C)=O)CC1 (centres undefined)	·	·	·	·	8.6µM*
CN(C)/C=C1/C=C(c2ccccc2)OC1=O	0%	-4%	i	-53*	2%
CCn1c(N2CCN(CC(=O)c3c[nH]c4ccccc34)CC2)nc2c1c(=O)[nH]c(=O)n2C	-15%	13%	i	-2	-4%
COc1ccc(OC)c(N/C(N)=N/c2nc(C)cc(C)n2)c1	-18%	-29%	i	-77*	-21%
COc1ccc(OC)c(CNC(=O)CCCn2nc(C)c3c(C)n(-c4ccc(C)cc4)nc3c2=O)c1	-23%	?	·	·	·
O=C(CCn1c(=O)oc2ccccc21)N1CCN(c2ccccc2F)CC1	-17%	11%	i	-3	6%
Cc1cc(C(=O)Nc2ccccc2-c2nc(CNC(=O)c3cscn3)c(C)o2)c(C)o1	·	·	i	·	·
CCCCn1c(=N)n(CC(O)COc2ccc(C)cc2)c2ccccc21 (centres undefined)	13µM*	?	·	-73*	·
COc1ccc(-c2ccc(C(=O)NCC3Cc4cccc(-c5nc(C)cnc5C)c4O3)o2)cc1 (centres undefined)	·	·	i	·	·
COc1ccc2nc(NC(=O)C3CCN(S(=O)(=O)c4cccc5nsnc45)CC3)sc2c1	-33%	-4%	i	-77*	?
COc1ccc(-c2csc3ncnc(NCCO)c23)cc1	-39%	-5%	i	-81*	-15%
N#C/C(=C/c1ccc([N+](=O)[O-])cc1)C(=O)Nc1ccccc1O	-2%	13%	i	-63*	45%
Cc1cc(C)cc(OCCn2c(CCNC(=O)C3CCCCC3)nc3ccccc32)c1	0%	-2%	·	·	·
CSc1ccccc1C(=O)NCC1Cc2cc(F)cc(-c3cnccn3)c2O1 (centres undefined)	·	·	i	·	·
CCn1c2ccccc2c2cc(/C=N/n3cnnc3)ccc21	-70%	?	i	-59*	?
OC(COCC(F)(F)C(F)(F)C(F)(F)C(F)F)Cn1c2ccccc2c2ccccc21 (centres undefined)	18µM*	?	?	-103*	?
CCCN(CCC)CCCNC(=O)c1cnn(-c2ccc(F)cc2)c1-n1cccc1	-20%	-5%	i	·	-18%
CCN(Cc1ccncc1)C(=O)c1cc(COc2ccc(C)c(C)c2)on1	-18%	-13%	i	-53*	-22%
CCC1=C(c2ccc(C)cc2)S(=O)(=O)N=C1N1CCC(C(=O)NCCc2ccc(Cl)cc2)CC1	-22%	13µM*	·	·	·
SMILES	HepG2 tox	TGFb SMAD3 inh	ATXN viability	IL1B secr inh	ATXN2 expr inh
CC(=O)Nc1cccc(NC(=O)CSc2ncc(-c3ccc(Cl)cc3)n2Cc2ccco2)c1	-46%	-13%	?	-22	?
CCc1ccccc1NC(=O)Cn1c(=O)n(-c2ccc(C)c(C)c2)c(=O)c2oc3ccccc3c21	-24%	-15%	·	·	·
CN(C)CCCN(C(=O)c1ccc(S(=O)(=O)N2CCc3ccccc3C2)cc1)c1nc2c(F)cc(F)cc2s1	-27%	-22%	i	?	-11%
O=C(NCCc1c[nH]c2ccccc12)c1ccc(F)cc1F	1%	1%	i	-9	87%
NC(COCc1ccccc1)c1csc(Nc2cc(Oc3ccccc3)ncn2)n1 (centres undefined)	-101%	?	?	-79*	?
CN(C(=O)Cc1c[nH]c2ccccc12)C(C(=O)Nc1ccc2c(c1)OCO2)c1ccccc1 (centres undefined)	5%	?	i	-67*	17%
Cc1noc(C)c1CC(=O)N1CCOc2c(cc(-c3nc4ccccc4s3)cc2OC2CCOC2)C1 (centres undefined)	·	·	i	·	·
CCOC(=O)N1CCN(C(=O)c2oc3ccc(S(=O)(=O)N4CCCCC4)cc3c2C)CC1	-23%	1%	i	16	-16%
CCCN(CC(=O)Nc1ccccc1OC)C(=O)c1cnc(Cl)c(Cl)c1	-9%	0%	i	18	-7%
CC(C)=CCC/C(C)=C/COc1c2ccoc2cc2oc(=O)ccc12	-19%	-28%	·	·	·
O=C(Nc1ccccc1)Nc1ccc(Cl)nc1Cl	17%	?	i	-79*	0%
CCN(CC)c1ccc(/C=N/n2c(-c3ccccc3Br)n[nH]c2=S)cc1	3%	?	i	-67*	-17%
CC(=O)CCSc1ncnc2sc(-c3ccccc3)cc12	-20%	?	i	-91*	91%
COc1cccc(Nc2c(Nc3cccc(OC)c3)c(=O)c2=O)c1	3%	0%	i	14	-7%
COc1ccc(S(=O)(=O)Oc2ccc3ccccc3c2)cc1	-15%	1%	i	-13	32%
O=C(CSc1nnc2[nH]c(=O)cc(-c3ccccc3)n12)Nc1cc(C(F)(F)F)ccc1Cl	2%	0%	·	·	·
O=Cc1c(Sc2ccccn2)nc2ccccn2c1=O	-9%	-13%	i	-86*	36%
CC[C@@H](C)[C@@H]1CN([C@@H](CN2CCC[C@H]2CN2C(N)=NC[C@H]2CC(C)C)C(C)C)C(=N)N1CCCC1CCCC1	-14%	-4%	i	?	6%
CN(C)c1ccc(CNC(=O)CCc2ccc(S(=O)(=O)N3CCCCCC3)cc2)cc1	-15%	6%	i	-64*	-7%
O=C1C(Cl)=C(Nc2ccc(O)cc2)C(=O)c2ccccc21	5.6µM*	?	16µM*	-105*	16µM*
Cc1ccccc1Nc1sc(C(=O)c2ccc(F)cc2)c(N)c1C(=O)NCCc1ccccc1	13µM*	?	?	·	-29%
Cc1ccc(C)c(OCCn2c(C3CC(=O)N(Cc4ccc(F)cc4)C3)nc3ccccc32)c1 (centres undefined)	-104%	13µM*	·	·	?
COc1ccc(/C=C/C(=O)c2c(C)cc(C)[nH]c2=O)c2ccccc12	13µM*	18µM*	?	-99*	?
COc1cc(-c2noc(-c3ccc(NCc4cccnc4)c([N+](=O)[O-])c3)n2)cc(OC)c1OC	-3%	-3%	i	·	-7%
O=C(N/N=C/C=C\c1ccccc1[N+](=O)[O-])c1cc(-c2ccc3ccccc3c2)n[nH]1	8.9µM*	13µM*	?	-1	-31%
NC(=O)c1ccsc1NC(=O)c1nc(-c2ccccc2)n(-c2ccccc2)n1	-18%	-19%	i	-52*	72%
